Experimental data taken from PubChem BioAssay (NCATS).
Results filed as inconclusive are left out. A call without a number means that no potency is given here. A number with no mark means an inactive call. Active and inactive are the calls of the source. Calls follow the shape of the dose curve; as a rule, active = well fitted inhibition curve with a large enough effect; inconclusive = small, poorly fitted or top-dose-only effect; inactive = no such curve, though single readings can be large or run the other way.

What was measured:
[1] = system: Zika virus NS2B-NS3 protease (unlinked complex); experiment: Primary screen GU Rhodamine qHTS for Zika virus inhibitors: Unlinked NS2B-NS3 protease assay (AID 1347159); also: nearly all actives have a fitted effect of over 60% in size
Summary of the method: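 Noncovalent NS2B hydrophilic domain–NS3 protease domain complex (25 nM) preincubated 15 min at room temperature with compounds (up to 114 microM) in 10 mM Tris-HCl pH 8.0, 0.01% Tween 20; 1.5 microM Rhodamine110 substrate added, fluorescence change over 15 min fitted to Hill equation.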

[2] = system: Zika virus NS2B-NS3 protease (linked construct); experiment: Primary screen NINDS Rhodamine qHTS for Zika virus inhibitors (AID 1347160); also: nearly all actives have a fitted effect of over 55% in size
Summary of the method: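 Purified linked NS2B-NS3 protease (NS2B hydrophilic domain joined to NS3 protease by flexible linker), 25 nM in 10 mM Tris-HCl pH 8.0, 0.01% Tween 20. Compounds titrated, 15 min preincubation at room temperature; 1.5 microM Rhodamine110 substrate, FITC fluorescence change over 15 min.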

Row | SMILES | Potency [1] | Potency [2] | activity change, negative = inhibition [1] | outcome [2]
1 | COc1cc(O)c2c(c1)C1(OC2=O)C(C)=CC(=O)C1O (stereo unspecified) | inactive | inactive |  | 
2 | C=C(C)C(O)COc1ccc(CC(=O)O)cc1 (stereo unspecified) | inactive | inactive |  | 
3 | CC1(C)C[C@@H]2[C@H](C1)[C@@]1(C)C[C@]13C(O)OC[C@]3(O)[C@H]2O (stereo partly specified) | inactive | inactive |  | 
4 | C[C@@H]1O[C@@H](O[C@H]2[C@H](OC(=O)[C@]34CCC(C)(C)C[C@H]3C3=CCC5[C@@]6(C)CC[C@H](O[C@@H]7O[C@H](CO[C@@H]8OC[C@H](O)[C@H](O)[C@H]8O)[C@@H](O)[C@H](O)[C@H]7O)C(C)(C)C6CC[C@@]5(C)[C@]3(C)C[C@H]4O)OC[C@@H](O)[C@@H]2O)[C@H](O)[C@H](O[C@@H]2OC[C@](O)(CO)[C@H]2O)[C@H]1O[C@@H]1OC[C@H](O)[C@H](O[C@@H]2OC[C@@H](O)[C@H](O)[C@H]2O)[C@H]1O (stereo partly specified) |  |  | -5.76% [at 19.1 µM] | inactive [at 10.7 µM]
5 | COc1cc(-c2ccc(O)cc2)c(OC)c(O)c1C1=CC(=O)OC1CC(=O)O (stereo unspecified) | inactive | inactive |  | 
6 | C[C@@H]1C(=O)O[C@H]2[C@H]1CC[C@@]1(C)C(=O)C=C[C@@](C)(O)[C@H]21 | inactive | inactive |  | 
7 | COC(=O)C1=COC(OC2OC(CO)C(O)C(O)C2O)C2C(COC(=O)/C=C/c3ccc(O)cc3)C(O)C(O)C12 (stereo unspecified) | inactive | inactive |  | 
8 | O=C(OC1C=C(CO)C2C(OC3OC(CO)C(O)C(O)C3O)OC=CC12O)c1ccc(O)cc1 (stereo unspecified) | inactive | inactive |  | 
9 | CC(C)=C1CC2[C@](C)(CC[C@@H](OC(=O)C3(C)OC3C)[C@@]2(C)O)CC1=O (stereo partly specified) | inactive | inactive |  | 
10 | CCc1nn(CCO)c(CC)c1Oc1cc(C#N)cc(C#N)c1 | inactive | inactive |  | 
11 | C[C@]1(OC(=O)/C=C/c2ccc(O)cc2)C[C@@H](O)[C@]2(O)C=CO[C@@H](O[C@@H]3O[C@H](CO)[C@@H](O)[C@H](O)[C@H]3O)C12 (stereo partly specified) | inactive | inactive |  | 
12 | CC(=O)OCC(Cc1ccccc1)NC(=O)C(Cc1ccccc1)NC(=O)c1ccccc1 (stereo unspecified) | inactive | inactive |  | 
13 | Cc1cc(OCCN2CCOCC2)nn1-c1ccc2ccccc2c1 | inactive | inactive |  | 
14 | C/C=C/C1OC2=C(C(=O)OC2(C)O)C(O)C1O (stereo unspecified) | inactive | inactive |  | 
15 | CS(=O)(=O)c1ccccc1N1CCN(c2nc3c(c(=O)[nH]2)CSCC3)CC1 | inactive | inactive |  | 
16 | CNc1nc(Cc2ccccc2)nc2c1CCNC[C@@H]2C | inactive | inactive |  | 
17 | CC1C2=CC(=O)OC2(O)CC2C1C(O)CC1C(C)(CO)CCCC21C (stereo unspecified) | inactive | inactive |  | 
18 | OC[C@@]1(O)CO[C@H](OC[C@H]2O[C@@H](OC(CCCCc3ccc(O)cc3)CCc3ccc(O)cc3)[C@H](O)[C@@H](O)[C@@H]2O)[C@@H]1O (stereo partly specified) | inactive | inactive |  | 
19 | C/C=C/C(=O)OC1/C=C/C(O)C(OC(C)=O)CCC(=O)OC1C (stereo unspecified) | inactive | inactive |  | 
20 | CC1=C2C[C@H]3OC(=O)[C@H](O)[C@@]4(O)[C@@H](C)[C@@H](O)[C@H](O)C([C@@]2(C)[C@H](O)[C@@H](O)C1)[C@@]34C (stereo partly specified) | inactive | inactive |  | 
21 | C=C[C@H]1[C@H](O[C@@H]2O[C@H](CO)[C@@H](O)[C@H](O)[C@H]2O)OC=C2C(=O)N3Cc4c([nH]c5ccccc5c4=O)[C@@H]3C[C@H]21 | inactive | inactive |  | 
22 | CC1(C(=O)O)CC[C@]2(C(=O)OC3OC(CO)C(O)C(O)C3O)CC[C@]3(C)C(=CCC4[C@@]5(C)CC[C@H](OC6OCC(O)C(O)C6OC6OC(CO)C(O)C(O)C6O)C(C)(C)C5CC[C@]43C)C2C1 (stereo partly specified) | inactive | inactive |  | 
23 | CC1OC(O[C@H]2CC[C@@]3(C)C(CC[C@]4(C)C3CC=C3C5CC(C)(C)CC[C@]5(C(=O)OC5OC(CO)C(OC6OCC(OC7OCC(O)C(O)C7O)C(O)C6O)C(O)C5O)CC[C@]34C)C2(C)C)C(O)C(O)C1OC1OC(CO)C(O)C(OC2OC(CO)C(O)C(O)C2O)C1O (stereo partly specified) |  |  | 1.81% [at 19.1 µM] | inactive [at 10.7 µM]
24 | COc1cc(CO)cc(OC)c1O[C@@H]1O[C@H](CO)[C@@H](O)[C@H](O)[C@H]1O | inactive | inactive |  | 
25 | CO[C@@H]1[C@]2(O)C(=O)N3/C=C\C(C)(C)c4[nH]c5ccccc5c4/C=C\3C(=O)N2[C@]23[C@H](CO)C(C)(C)N2c2ccccc2[C@]13O | inactive | inactive |  | 
26 | CC(C)NC(=O)c1ccc(C#Cc2ccncc2)cn1 | inactive | inactive |  | 
27 | CSC(=O)OCC1=C[C@@H]2OC(=O)C3=CO[C@@H](O[C@@H]4O[C@H](CO)[C@@H](O)[C@H](O)[C@H]4O)[C@H]1[C@@H]32 | inactive | inactive |  | 
28 | O=[N+]([O-])c1cc(Cl)ccc1S(=O)(=O)N1CCN(Cc2ccccc2)CC1 | inactive | inactive |  | 
